Test results: PubChem BioAssay (EPA / NIEHS)
Inconclusive results are not listed. Activity calls are given as the source filed them. How the source made its calls, unless noted: active means hit-call score of the fitted dose curve at least 0.9, where 1 is the maximum; inconclusive means response in the unintended direction; inactive means score below 0.9.

Assays:
[1] = target: human Peroxisome Proliferator-activated Receptor alpha (PPARa), PPARA (gene 5465) (UniProt Q07869); assay: NVS_NR_hPPARa: NovaScreen (NVS) Nuclear Receptor Binding Assay for human Peroxisome Proliferator-activated Receptor alpha (PPARa) (AID 2283359);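 further: activity means loss of TR-FRET signal versus DMSO baseline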
Procedure, shortened: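 TR-FRET signal measured at 1 h post-dosing; loss-of-signal versus DMSO negative control taken as activity. Extracted gene-protein, cell-free format. Initial single-point duplicates at 25 uM, then concentration-response retests.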

[2] = target: Glucocorticoid receptor (Homo sapiens) (UniProt P04150); assay: NVS_NR_hGR: NovaScreen (NVS) Nuclear Receptor Binding Assay for human Glucocorticoid Receptor (GR) (AID 2283363);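 on AC50: activity is loss of specific radioligand binding signal relative to DMSO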
Procedure, shortened: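 Filter scintillation readout of tritiated/iodinated radioligand displaced by test chemical; cell-free extracted protein; 16 h. DMSO = negative control/baseline. Duplicate single-point 25 uM screen, then concentration-response on actives.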

[3] = target: Nuclear receptor subfamily 1 group I member 2 (Homo sapiens) (UniProt O75469); assay: NVS_NR_hPXR: NovaScreen (NVS) Nuclear Receptor Binding Assay for human Pregnane X Receptor (PXR) (AID 2283365);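 further: a drop in FRET signal versus DMSO baseline means the compound binds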
Chain of Nuclear receptor subfamily 1 group I member 2 (Homo sapiens) (O75469 whole entry, looked up): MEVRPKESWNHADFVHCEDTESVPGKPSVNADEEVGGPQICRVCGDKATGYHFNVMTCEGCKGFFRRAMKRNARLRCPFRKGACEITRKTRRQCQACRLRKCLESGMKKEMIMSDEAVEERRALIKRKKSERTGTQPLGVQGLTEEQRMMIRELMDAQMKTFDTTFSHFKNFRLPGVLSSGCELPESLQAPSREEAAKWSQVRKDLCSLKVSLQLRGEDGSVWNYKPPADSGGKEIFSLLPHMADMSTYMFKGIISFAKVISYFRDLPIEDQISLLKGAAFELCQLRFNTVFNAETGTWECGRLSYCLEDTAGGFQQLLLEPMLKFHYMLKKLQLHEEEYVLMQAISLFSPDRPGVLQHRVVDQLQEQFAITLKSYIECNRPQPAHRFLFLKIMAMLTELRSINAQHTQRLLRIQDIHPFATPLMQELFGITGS
Procedure, shortened: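 Binding was measured by time-resolved fluorescence resonance energy transfer after a 2 h exposure of extracted human PXR protein without cells. Compounds were first tested at 25 uM in duplicate, with concentration series for actives; DMSO defined baseline.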

[4] = target: Agonist Androgen Response Element (ARE), AR (gene 367) (UniProt P10275); assay: OT_AR_ARELUC_AG_1440: Odyssey Thera (OT) 24-hour CHO-K1 Luciferase Assay for Agonist Androgen Response Element (ARE) (AID 2283379)
Chain of Agonist Androgen Response Element (ARE), AR (gene 367) (P10275 whole entry, looked up): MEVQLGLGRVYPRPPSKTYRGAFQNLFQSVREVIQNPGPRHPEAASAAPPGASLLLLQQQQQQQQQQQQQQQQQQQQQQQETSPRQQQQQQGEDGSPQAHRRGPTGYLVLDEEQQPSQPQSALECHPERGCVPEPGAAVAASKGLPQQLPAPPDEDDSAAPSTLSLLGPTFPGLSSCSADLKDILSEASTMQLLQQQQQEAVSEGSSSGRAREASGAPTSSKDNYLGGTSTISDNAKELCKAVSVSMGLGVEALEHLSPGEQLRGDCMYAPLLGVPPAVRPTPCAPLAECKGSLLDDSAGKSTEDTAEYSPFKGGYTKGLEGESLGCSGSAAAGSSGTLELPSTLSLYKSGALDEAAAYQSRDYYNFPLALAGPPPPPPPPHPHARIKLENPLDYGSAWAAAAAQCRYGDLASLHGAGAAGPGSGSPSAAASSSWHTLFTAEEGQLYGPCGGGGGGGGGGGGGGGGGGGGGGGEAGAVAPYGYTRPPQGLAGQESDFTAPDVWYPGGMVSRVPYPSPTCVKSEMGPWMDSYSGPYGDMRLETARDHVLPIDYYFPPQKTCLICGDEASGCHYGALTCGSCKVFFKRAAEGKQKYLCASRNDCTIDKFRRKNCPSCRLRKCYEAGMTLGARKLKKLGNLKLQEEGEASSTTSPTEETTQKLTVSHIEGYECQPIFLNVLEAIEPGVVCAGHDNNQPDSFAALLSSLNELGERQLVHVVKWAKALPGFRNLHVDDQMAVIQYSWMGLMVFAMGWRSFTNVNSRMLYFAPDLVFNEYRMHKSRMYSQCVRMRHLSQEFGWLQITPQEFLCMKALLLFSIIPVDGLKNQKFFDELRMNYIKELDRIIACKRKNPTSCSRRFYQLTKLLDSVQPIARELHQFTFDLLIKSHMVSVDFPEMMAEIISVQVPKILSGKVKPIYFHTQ
Procedure, shortened: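 Gain-of-signal reporter endpoint: cells (CHO-K1, hamster) are treated 24 h, luciferin/ATP reagent added, and luminescence compared with DMSO baseline.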

[5] = target: Estrogen receptor (Homo sapiens) (UniProt P03372); assay: OT_ERa_GFPERaERE_0480: Odyssey Thera (OT) 8-hour HeLa Transcription Induction Assay for Estrogen Receptor (AID 2283381; active means hit-call score of the fitted dose curve at least 0.9, where 1 is the maximum; inactive means score below 0.9)
Chain of Estrogen receptor (Homo sapiens) (P03372 whole entry, looked up): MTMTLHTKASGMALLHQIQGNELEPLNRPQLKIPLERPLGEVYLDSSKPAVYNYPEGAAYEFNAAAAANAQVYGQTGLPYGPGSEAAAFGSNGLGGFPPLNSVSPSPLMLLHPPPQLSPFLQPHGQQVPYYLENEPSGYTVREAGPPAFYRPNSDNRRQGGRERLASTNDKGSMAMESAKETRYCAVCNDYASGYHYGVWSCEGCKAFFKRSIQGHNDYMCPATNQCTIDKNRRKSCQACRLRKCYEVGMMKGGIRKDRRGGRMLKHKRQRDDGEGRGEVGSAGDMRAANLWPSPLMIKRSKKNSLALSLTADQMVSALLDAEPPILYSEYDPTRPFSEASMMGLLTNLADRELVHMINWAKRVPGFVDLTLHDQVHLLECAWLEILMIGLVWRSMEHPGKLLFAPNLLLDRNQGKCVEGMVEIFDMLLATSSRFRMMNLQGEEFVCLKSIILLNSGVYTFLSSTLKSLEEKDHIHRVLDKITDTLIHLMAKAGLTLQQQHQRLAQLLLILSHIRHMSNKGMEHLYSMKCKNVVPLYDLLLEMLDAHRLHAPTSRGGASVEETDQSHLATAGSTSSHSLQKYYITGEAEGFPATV
Procedure, shortened: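 Human cervical HeLa cells were treated for 8 hours, after which ERE-driven GFP induction was measured by fluorescence microscopy; increases over DMSO baseline defined activity.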

[6] = target: mouse Estrogen Receptor alpha (Era), Esr1 (gene 13982) (UniProt P19785); assay: NVS_NR_mERa: NovaScreen (NVS) Nuclear Receptor Binding Assay for mouse Estrogen Receptor alpha (Era) (AID 2283378);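 further: hit means loss of bound radioligand signal relative to DMSO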
Procedure, shortened: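 Test chemicals competed against a specific radioligand for binding to cell-free mouse Era. Duplicate wells at 25 uM were read 18 hours later by filter-based radiodetection, with loss of signal against DMSO scored as activity.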

PGR (gene 5241) = PGR (gene 5241) (UniProt P06401); assay: NVS_NR_hPR: NovaScreen (NVS) Nuclear Receptor Binding Assay for human Progestron Receptor (PR) (AID 2283360);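 further: active means loss of bound radioligand signal versus DMSO baseline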
Procedure, shortened: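 T47D-derived receptor preparation, cell-free, with tritiated or iodinated radioligand displacement measured by scintillation 18 h post-dosing. Single 25 uM duplicate screen, then concentration series; signal loss relative to DMSO.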

[7] = target: human Dopamine Transporter (DAT), SLC6A3 (gene 6531) (UniProt Q01959); assay: NVS_TR_hDAT: NovaScreen (NVS) Transporter Assay for human Dopamine Transporter (DAT) (AID 2283374);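 further: activity means loss of bound radioligand signal relative to DMSO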
Chain of human Dopamine Transporter (DAT), SLC6A3 (gene 6531) (Q01959 whole entry, looked up): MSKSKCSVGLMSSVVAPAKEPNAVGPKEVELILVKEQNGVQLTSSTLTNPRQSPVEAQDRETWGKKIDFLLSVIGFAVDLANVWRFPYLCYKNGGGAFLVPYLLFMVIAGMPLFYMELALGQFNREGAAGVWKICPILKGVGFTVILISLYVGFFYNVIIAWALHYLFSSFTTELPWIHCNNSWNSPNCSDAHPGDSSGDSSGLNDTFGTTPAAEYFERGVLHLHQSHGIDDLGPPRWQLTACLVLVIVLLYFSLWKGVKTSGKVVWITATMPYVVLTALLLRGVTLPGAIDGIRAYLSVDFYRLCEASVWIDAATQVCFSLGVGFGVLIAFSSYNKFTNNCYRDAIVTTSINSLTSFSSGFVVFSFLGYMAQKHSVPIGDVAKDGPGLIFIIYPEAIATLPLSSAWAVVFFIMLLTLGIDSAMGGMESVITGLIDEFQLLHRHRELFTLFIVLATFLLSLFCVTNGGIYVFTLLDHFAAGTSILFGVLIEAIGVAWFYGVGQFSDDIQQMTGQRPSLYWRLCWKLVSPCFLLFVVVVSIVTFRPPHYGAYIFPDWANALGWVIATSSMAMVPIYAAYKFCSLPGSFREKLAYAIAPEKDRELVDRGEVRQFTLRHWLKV
Procedure, shortened: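 hDAT membranes + tritiated/iodinated radioligand, competitive displacement; 1 h; filter scintillation readout. Single conc 25 uM (duplicate), then conc-response for actives. DMSO = negative control.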

[8] = target: Estrogen receptor (Homo sapiens) + Estrogen receptor beta (Homo sapiens) (UniProt P03372+Q92731); assay: OT_ER_ERaERb_1440: Odyssey Thera (OT) 24-hour HEK293T Protein-Complementation Assay for Estrogen Receptor-alpha/-beta Homodimer (AID 2283356);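 further: heteromer of ER alpha and ER beta binding domains; hits raise reporter fluorescence and both agonists and antagonists give an increase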
Chain of Estrogen receptor (Homo sapiens) + Estrogen receptor beta (Homo sapiens) (P03372 whole entry, looked up, the tested form may be a part): as the sequence (P03372 whole entry, looked up) above
Chain of Estrogen receptor (Homo sapiens) + Estrogen receptor beta (Homo sapiens) (Q92731 whole entry, looked up, the tested form may be a part): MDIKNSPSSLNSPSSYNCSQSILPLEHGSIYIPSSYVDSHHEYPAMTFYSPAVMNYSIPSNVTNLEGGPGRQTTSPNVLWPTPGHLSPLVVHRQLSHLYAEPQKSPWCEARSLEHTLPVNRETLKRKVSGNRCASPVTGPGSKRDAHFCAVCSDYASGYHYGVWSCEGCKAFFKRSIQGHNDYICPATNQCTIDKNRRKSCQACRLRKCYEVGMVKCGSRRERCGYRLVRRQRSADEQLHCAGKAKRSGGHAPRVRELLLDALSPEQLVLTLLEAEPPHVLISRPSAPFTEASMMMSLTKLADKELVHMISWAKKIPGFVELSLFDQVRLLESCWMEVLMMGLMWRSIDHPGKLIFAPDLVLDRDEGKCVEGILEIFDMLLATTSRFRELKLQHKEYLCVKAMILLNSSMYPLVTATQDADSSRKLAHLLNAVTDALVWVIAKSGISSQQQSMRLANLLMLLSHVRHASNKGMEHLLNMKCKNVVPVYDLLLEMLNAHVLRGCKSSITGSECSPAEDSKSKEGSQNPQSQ
Procedure, shortened: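 Heterodimerisation of ERα (aa 310-547) and ERβ (aa 263-489) ligand binding domains was tracked as fluorescence gain in stably transfected HEK293T cells following 24 h dosing, normalised to DMSO controls.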

[9] = target: Estrogen receptor beta (Homo sapiens) (UniProt Q92731); assay: OT_ER_ERbERb_0480: Odyssey Thera (OT) 8-hour HEK293T Protein-Complementation Assay for Estrogen Receptor-beta/-beta Homodimer (AID 2283357);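 further: active means signal gain over DMSO baseline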
Chain of Estrogen receptor beta (Homo sapiens) (Q92731 whole entry, looked up, the tested form may be a part): as above
Procedure, shortened: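 Homodimerization of ER-beta LBD measured by protein-fragment complementation in HEK293T; 8 h dosing; fixed, Draq5 counterstain; fluorescence intensity gain over DMSO baseline, positive fitting direction; laser scanning cytometry.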

[10] = target: Retinoic acid receptor alpha (Homo sapiens) (UniProt P10276); assay: NVS_NR_hRAR_Antagonist: NovaScreen (NVS) Nuclear Receptor Binding Assay for human Retinoic Acid Alpha Receptor Antagonism (RAR) (AID 2283358)
Procedure, shortened: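 Read-out: time-resolved FRET binding signal, 2 h post-dose, cell-free extracted protein. Antagonism scored as signal loss versus DMSO negative control. Primary single-concentration screen at 25 uM in duplicate; concentration series for actives.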

[11] = target: Peroxisome proliferator-activated receptor gamma (Homo sapiens) (UniProt P37231); assay: NVS_NR_hPPARg: NovaScreen (NVS) Nuclear Receptor Binding Assay for human Peroxisome Proliferator-activated Receptor gamma (PPARg) (AID 2283370)
Procedure, shortened: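 Fluorescence polarization measures competitive binding to extracted PPARg in a cell-free format. Reading is taken at 2 h; activity is signal loss relative to DMSO. Screening at 25 uM in duplicate preceded confirmatory dose series.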

[12] = target: Estrogen receptor beta (Homo sapiens) (UniProt Q92731); assay: OT_ER_ERbERb_1440: Odyssey Thera (OT) 24-hour HEK293T Protein-Complementation Assay for Estrogen Receptor-beta/-beta Homodimer (AID 2283380);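 further: scored as signal increase over DMSO baseline for both agonists and antagonists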
Procedure, shortened: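 HEK293T cells stably expressing ER beta LBD (aa 310-547) homodimer fragment-complementation reporter, dosed 24 h. Cells formaldehyde-fixed, Draq5-stained; gain in nuclear (agonist) or nuclear plus cytoplasmic (antagonist) fluorescence versus DMSO read by laser scanning cytometry.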

[13] = system: guinea pig Dopamine Transporter (DAT), gene 100714898; assay: NVS_TR_gDAT: NovaScreen (NVS) Transporter Assay for guinea pig Dopamine Transporter (DAT) (AID 2283369);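 further: active compounds lower bound radioligand signal relative to DMSO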
Procedure, shortened: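 Test chemicals were incubated 2 h with guinea pig striatal membranes and a radioligand; bound label was separated by filtration and counted. Screening ran at 25 uM, followed by concentration-response testing to a 50 uM maximum.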

[14] = target: human Norepinephrine Transporter (NET), SLC6A2 (gene 6530) (UniProt P23975); assay: NVS_TR_hNET: NovaScreen (NVS) Transporter Assay for human Norepinephrine Transporter (NET) (AID 2283377);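 further: cell-free membrane protein extracted from CHO cells expressing human NET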;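 on AC50: displacement of radioligand from human NET seen as loss of scintillation signal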
Chain of human Norepinephrine Transporter (NET), SLC6A2 (gene 6530) (P23975 whole entry, looked up): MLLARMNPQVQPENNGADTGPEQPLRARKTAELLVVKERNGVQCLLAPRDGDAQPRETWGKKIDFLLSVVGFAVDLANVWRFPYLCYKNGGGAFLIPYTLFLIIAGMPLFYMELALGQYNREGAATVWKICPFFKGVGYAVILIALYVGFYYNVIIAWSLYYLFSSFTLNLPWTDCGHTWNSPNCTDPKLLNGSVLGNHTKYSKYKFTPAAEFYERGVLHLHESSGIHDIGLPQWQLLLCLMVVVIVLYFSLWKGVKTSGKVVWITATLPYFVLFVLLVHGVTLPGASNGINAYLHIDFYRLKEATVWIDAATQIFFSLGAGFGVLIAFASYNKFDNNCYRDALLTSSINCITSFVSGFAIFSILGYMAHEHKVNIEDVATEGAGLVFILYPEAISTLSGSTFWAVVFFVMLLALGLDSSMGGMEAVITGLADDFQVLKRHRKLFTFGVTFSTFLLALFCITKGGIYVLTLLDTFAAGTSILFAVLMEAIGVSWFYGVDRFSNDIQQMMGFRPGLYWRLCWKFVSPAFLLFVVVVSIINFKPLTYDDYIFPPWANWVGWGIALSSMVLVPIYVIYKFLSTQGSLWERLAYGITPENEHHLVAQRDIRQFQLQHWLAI
Procedure, shortened: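 CHO cell extracts expressing the transporter; tritiated or iodinated tracer displaced competitively; filtration plus scintillation readout at 1 h. Single-point duplicates at 25 uM, concentration series for follow-up; activity = signal drop relative to DMSO.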

[15] = target: rat Androgen Receptor (AR), Ar (gene 24208) (UniProt P15207); assay: NVS_NR_rAR: NovaScreen (NVS) Nuclear Receptor Binding Assay for rat Androgen Receptor (AR) (AID 2283366)
Procedure, shortened: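 Actives from a duplicate single-concentration (25 uM) primary run went on to concentration series. Displacement of radioligand was counted by filtration and scintillation, 18 h post-dose, using prostate extracts from testosterone-pretreated rats, with DMSO as baseline.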

[16] = target: rat Serotonin Transporter (SERT), Slc6a4 (gene 25553) (UniProt P31652); assay: NVS_TR_rSERT: NovaScreen (NVS) Transporter Assay for rat Serotonin Transporter (SERT) (AID 2283375)
Procedure, shortened: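 Steps: rat forebrain membranes dosed with chemical (25 uM duplicate primary; concentration series for actives); 1 h incubation; labelled ligand bound, filtered, counted by scintillation. Activity scored as signal loss vs DMSO.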

[17] = target: rat Mineralocorticoid Receptor (MR), Nr3c2 (gene 25672) (UniProt P22199); assay: NVS_NR_rMR: NovaScreen (NVS) Nuclear Receptor Binding Assay for rat Mineralocorticoid Receptor (MR) (AID 2283355)
Procedure, shortened: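 Radioligand displacement, scintillation readout; tissue source adrenalectomized rat brain supernatant. Read 24 h post-dose. Screened in duplicate at 25 uM, DMSO negative control, controls on every plate; actives re-run in concentration series.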

[18] = target: human Thyroid Receptor Alpha (TRa), THRA (gene 7067) (UniProt P10827); assay: NVS_NR_hTRa_Antagonist: NovaScreen (NVS) Nuclear Receptor Binding Assay for human Thyroid Receptor Alpha Antagonism (TRa) (AID 2283362)
Procedure, shortened: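 Chemicals were first screened in duplicate at 25 uM, then actives were retested in concentration series. Binding to the extracted receptor was measured 1 h after dosing by AlphaLISA chemiluminescence, with decreased signal versus DMSO scored as activity.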

[19] = target: guinea pig Sigma Receptor, Non-selective Binding, SIGMAR1 (gene 100135589) (UniProt Q60492); assay: NVS_OR_gSIGMA_NonSelective: NovaScreen (NVS) Nuclear Receptor Binding Assay for guinea pig Sigma Receptor, Non-selective Binding (AID 2283367)
Procedure, shortened: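 Membranes from guinea pig brain incubated with radioligand and test chemical for 1 h, then filtered and scintillation-counted. Duplicate primary testing at 25 uM, with concentration-series follow-up for actives.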

Measured: AC50

CNC(=S)NC
inactive: [1] | [2] | [3] | [4] | [5]

c1ccc(B(c2ccccc2)c2ccccc2)cc1
inactive: [6] | [5]

CCCCNc1ccccc1
inactive: PGR (gene 5241) | [7]

CC(Cc1ccc(O)c(O)c1)C(C)Cc1ccc(O)c(O)c1 (stereo unspecified)
active: [8] 11.9 µM | [9] 11.9 µM | [10] 11.7 µM | [1] 4.6 µM | [2] 1.79 µM | [3] 5.16 µM | [11] 4.91 µM | [6] 1.82 µM | [12] 11.9 µM | [5] 11.9 µM

C1COCCN1
inactive: [8] | [9] | [12] | [5]

[Co]
inactive: [8] | [9] | [4] | [12] | [5]

CCCCCCOC(=O)c1ccccc1O
inactive: [8] | [9] | [3] | [12] | [5]

Nc1ccc(Oc2cccc(Oc3ccc(N)cc3)c2)cc1
active: [13] 3.46 µM | [7] 1.02 µM
inactive: PGR (gene 5241) | [14]

CC(=O)Nc1ccc(N=Nc2cc(C)ccc2O)cc1
active: [15] 25 µM

COC(=O)C1CCC(C(=O)OC)CC1 (stereo unspecified)
inactive: [8] | [9] | [3] | [12] | [5]

CC/C=C\CCOC(C)=O
inactive: [8] | [9] | [12] | [5]

CCN(CC)c1ccc2c(C)cc(=O)oc2c1
active: [13] 13.6 µM | [7] 20.2 µM | [14] 25 µM

Cc1cc(C)cc(O)c1
inactive: [8] | [9] | [2] | [12] | [5]

CCN(Cc1cccc(S(=O)(=O)O)c1)c1ccc(C(=C2C=CC(=[N+](CC)Cc3cccc(S(=O)(=O)O)c3)C=C2)c2ccc(O)cc2S(=O)(=O)[O-])cc1
inactive: [8] | [9] | [12] | [5]
active: [10] 7.39 µM | [2] 11.5 µM | [3] 2.41 µM | [11] 8.78 µM

CN(C)Cc1ccccc1O
inactive: [8] | [9] | [12] | [5]

O[Si](c1ccccc1)(c1ccccc1)c1ccccc1
active: [14] 25 µM

O=S(=O)(O)c1ccc2ccccc2c1
inactive: [3] | [5]

CC(CCl)OP(=O)(OC(C)CCl)OC(C)CCl (stereo unspecified)
inactive: [8] | [9] | [11] | [12] | [5]
active: [3] 4.35 µM

CCCCOc1ccc(N)cc1
inactive: [9] | [5]
active: [8] 68.7 µM | [12] 25.2 µM

Cc1cccc(N(C)C)c1
inactive: [16]

CCCCCCOC(=O)c1ccccc1
inactive: [8] | [9] | [12] | [5]

Oc1ccc(Nc2ccccc2)cc1
active: [13] 12.1 µM | [7] 6.97 µM | [14] 11.9 µM
inactive: [6]

O=C(OCCOCCOCCOC(=O)c1ccccc1)c1ccccc1
inactive: [8] | [3] | [12] | [5]

C#C[C@]1(O)CC[C@H]2[C@@H]3CCc4cc(OC)ccc4[C@H]3CC[C@@]21C
inactive: [17] | PGR (gene 5241) | [2] | [6]
active: [16] 19 µM | [14] 3.99 µM | [5] 0.0277 µM

CO[Si](OC)(c1ccccc1)c1ccccc1
inactive: [14]

CC(C)OC(=O)c1ccccc1C(=O)OC(C)C
inactive: [5]

CC(C)c1ccccc1N
inactive: [14]

CCCCCCC(C)OC(=O)CCCCC(=O)OC(C)CCCCCC (stereo unspecified)
inactive: [8] | [9] | [18] | [4] | [12] | [5]

Cc1ccc(S(=O)(=O)NCl)cc1
inactive: [8] | [9] | [3] | [12] | [5]

C(=C(c1ccccc1)c1ccccc1)c1ccccc1
active: [8] 29.3 µM | [9] 1.49 µM | [6] 8.44 µM | [12] 1.59 µM | [5] 1.61 µM

CCCCCCCCCCCCCCCC[N+](C)(C)Cc1ccccc1
inactive: [16]
active: [19] 1.23 µM | [13] 17.3 µM | [7] 1.89 µM | [14] 2.45 µM

OC[C@@H](O)[C@@H](O)[C@H](O)[C@@H](O)CO
inactive: [5]

CCCCC(CC)COP(=O)(O)OCC(CC)CCCC (stereo unspecified)
inactive: [1] | [3] | [11] | [6] | [5]
active: [2] 8.04 µM
